High-throughput results as filed in PubChem.
This is a sample that favours compounds with a hit; in the whole collection about 2.8% have one here.
FXN GAA850 act – FXN promoter activators, primary screen, cell-based, luciferase luminescence, HEK293 lucGAA850 | activation, % at 6 µM | 360,000 tested, 0.56% active | HEK293 lucGAA850 FXN promoter luciferase reporter, 24 h; percent of 10 µM SAHA response | AID 540364, 2011;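 active means activation above the average of all compounds screened plus 3 SD, cutoff fixed separately per campaign, cut at about 7.5% in these data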;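 further: 0% = DMSO wells and 100% = 10 µM SAHA wells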
Wnt act – Wnt/beta-catenin pathway activators, primary screen, cell-based, plate reader, single point. Wnt/beta-catenin reporter cell assay, activator. activation, % at 9.35 µM. 300,000 tested, 1.2% active; in the data active means activation above about 30%, passing the limit was not always enough; inconclusive means no clear call, values can overlap the other calls;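 further: 0% = neutral control wells and 100% = positive control wells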
MITF TRPM1 HTS – activators of MITF-driven TRPM1 promoter reporter, primary screen, cell-based, SK-MEL-5, luciferase, single point | SK-MEL-5 TRPM1-promoter luciferase, 24 h; % of positive control, neutral wells = 0 | activation, % at 12.5 µM | 300,000 tested, 0.75% active | AID 588334, 2011;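 active means mean activation of at least 80% with every replicate also reaching 80%; inconclusive means mean reaches 80% but some replicate falls short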;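 further: 0% = neutral control wells and 100% = parthenolide positive control wells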
esBAF inh – Bmi1 luciferase reporter increase in mESCs, primary screen, esBAF inhibitor project, mouse ES cells, Bmi1 luciferase knock-in, single point; 24 h; 100% = twice the neutral-well signal; 350,000 tested, 2% active; AID 602393, 2012; reporter increase, % at 12.5 µM; in the data active means activation above about 40%; inconclusive means no clear call, values can overlap the other calls;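 further: 0% = median of the plate's neutral control wells and 100% = double that signal; a rise in the Bmi1 reporter signal indicates esBAF inhibition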
GAA30 counter – GAA30 FXN promoter activators, confirmation, counter-screen for GAA850 frataxin promoter activator project, cell-based, luminescence, HEK293, lucGAA30, triplicate; shares compounds with FXN GAA850 act; HEK293 lucGAA30 FXN promoter luciferase, 24 h; DMSO = 0%, 5 µM ipriflavone = 100%; activation, % at 6 µM; 1,900 tested, 66% active;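 active means mean activation above the mean of solvent-only control wells plus 3 SD, cut at about 22% in these data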;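 further: counterscreen of GAA850 promoter hits where activity marks nonselective or luminescence artifacts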
GAA850 confirm – FXN GAA850 promoter activators in reporter cells, confirmation, cell-based, luminescence, HEK293 lucGAA850, triplicate. activation, % at 6 µM. shares compounds with FXN GAA850 act. HEK293 lucGAA850 FXN promoter luciferase reporter, 24 h; 100% = activation by SAHA. AID 588351, 2011. 1,900 tested, 86% active;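 active means mean activation above a set limit taken from the primary screen, cut at about 8% in these data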;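 further: 0% = DMSO wells and 100% = 10 µM SAHA wells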
* marks the source's active call; other numbers are inactive results; ? = inconclusive; . = no result given.

SMILES	FXN GAA850 act	Wnt act	MITF TRPM1 HTS	esBAF inh	GAA30 counter	GAA850 confirm
O=C(c1cc2ccccc2oc1=O)N1CCOCC1	7.7*	35.3*	63.1	49.5*	101.5*	33.9*
CC(C)(C)c1csc(NC(=O)CS(=O)(=O)c2ccccc2)n1	7.9*	-0.2	37.8	28.4	51.0*	15.3*
COc1ccccc1C(=O)Nc1ccc2c(c1)nc1n2CCSC1	8.0*	28.9	.	.	98.1*	26.6*
CCN(CC)c1ccc(S(=O)(=O)N2CCCCC2)cc1NC(=O)CN1C(=O)NC2(CCCC2)C1=O	9.0*	-6.0	3.3	-0.6	20.9	10.4*
CC(C)NC(=O)Nc1ccc2c(c1)C(=O)N([C@H](C)CO)C[C@H](C)[C@@H](CN(C)C(=O)Nc1ccc3c(c1)OCO3)OCCCC[C@H](C)O2	.	.	.	11.3	.	.
CO[C@H]1CN(C)C(=O)c2cc(NS(=O)(=O)Cc3ccccc3)ccc2OC[C@@H](C)NC[C@@H]1C	.	.	.	-3.9	.	.
Cc1noc(C)c1NC(=O)Nc1ccc2c(c1)C(=O)N([C@H](C)CO)C[C@@H](C)[C@@H](CN(C)Cc1ccccc1)OCCCC[C@@H](C)O2	.	.	.	4.8	.	.
CCOc1ccc2nc(N3CCC(C(=O)N4CCN(C(=O)c5ccco5)CC4)CC3)sc2c1	3.4	.	11.7	23.9	.	.
CC[C@@]12C(=O)N(c3cccc(F)c3)C(=O)N1[C@H](c1ccc(OC)cc1)[C@@H]1C(=O)N(C(C)(C)C)C(=O)[C@@H]12	11.4*	-0.9	1.4	-2.8	43.3*	17.8*
COc1ccccc1-c1cnc2c(c1)C(=O)N([C@@H](C)CO)C[C@H](C)[C@@H](CN(C)C)O2	.	.	.	1.7	.	.
COc1ccc(NC(=O)Nc2ccc3c(c2)C(=O)N([C@H](C)CO)C[C@H](C)[C@H](CN(C)C(=O)Cc2ccccc2)OCCCC[C@H](C)O3)cc1	.	.	.	4.4	.	.
Cc1ccc(N2CCN(/N=C/c3ccccc3[N+](=O)[O-])CC2)cc1	-1.1	10.8	14.0	15.2	.	.
CN1CCN(S(=O)(=O)c2ccc(-c3ccc(Cl)cc3)cc2)CC1	13.1*	.	8.9	7.6	45.6*	12.8*
Cc1cccc(NC(=O)c2ccccc2O)c1C	3.0	22.9	25.0	.	.	.
O=C(/C=C/c1ccccc1)c1c[nH]c2ccccc12	12.2*	46.1*	77.4	19.8	141.6*	52.2*
O=C(CCc1ccccc1)Nc1ccccc1F	5.6	.	49.5	.	.	.
Cc1cc(Nc2ccc(Cl)cc2)nc(NCc2ccccc2)n1	14.4*	.	-15.0	.	17.1	10.3*
COC(=O)c1c(C)[nH]c(C(=O)CC#N)c1C	2.2	3.7	-11.7	-2.6	.	.
O=C(C[C@H]1CC[C@@H](NC(=O)C2CC2)[C@H](CO)O1)NCc1ccccc1Cl	.	.	.	0.3	.	.
CC(C)C[C@@]12C(=O)N(c3cccc(F)c3)C(=O)N1[C@H](c1ccc(Br)cc1)[C@@H]1C(=O)N(C(C)(C)C)C(=O)[C@@H]12	16.6*	-1.1	4.7	1.3	29.5*	17.8*
Cc1ccc(N(C(=O)Cc2cccs2)C(C(=O)NC2CCCCC2)c2ccccn2)cc1C (configuration not stated)	13.2*	.	7.0	.	2.2	10.6*
Oc1ccc(-c2cn3ccccc3n2)cc1O	8.9*	22.7	63.6	5.4	109.3*	33.4*
O=C(NCc1ccco1)c1ccc(Cn2c(=O)c3ccccc3n(Cc3cccc(Cl)c3)c2=O)cc1	10.7*	.	-7.1	-7.2	13.0	6.0
C[C@H]1CN([C@@H](C)CO)C(=O)c2cccc(NC(=O)NC3CCCCC3)c2O[C@H]1CN(C)Cc1ccc(C(=O)Nc2ccccc2N)cc1	.	.	.	-14.4	.	.
C[C@@H]1CN([C@@H](C)CO)C(=O)Cc2cc(NC(=O)CCN3CCOCC3)ccc2O[C@H]1CN(C)Cc1ccncc1	.	.	.	-0.5	.	.
SMILES	FXN GAA850 act	Wnt act	MITF TRPM1 HTS	esBAF inh	GAA30 counter	GAA850 confirm
CO[C@H]1CN(C)C(=O)c2cc(NC(=O)C3CC3)ccc2OC[C@@H](C)N(Cc2ccc(F)cc2)C[C@H]1C	.	.	.	-0.3	.	.
CN(C)CCNC(=O)c1cccc2nc3cccc(F)c3nc12	25.0*	28.0	-75.5	.	-2.9	141.6*
Cc1nc2ccccc2cc1C(=O)N/N=C/c1cccc([N+](=O)[O-])c1	3.1	-5.5	4.4	.	.	.
COC(=O)C[C@H]1CC[C@@H]2[C@@H](COc3ccc(NC(=O)c4cccs4)cc3C(=O)N2C)O1	.	.	.	-2.4	.	.
CC(/C=C/c1ccc(OCc2ccccc2)cc1)=N\O	7.9*	25.6	53.3	.	117.5*	38.2*
CO[C@@H]1CN(C)C(=O)c2cc(NC(=O)C3CCCCC3)ccc2OC[C@@H](C)N(C)C[C@H]1C	.	.	.	-0.9	.	.
COC(=O)c1c(C)[nH]c(C(=O)CSc2ccc(Cl)cc2)c1C	8.3*	14.6	78.3	38.3	113.7*	34.6*
C[C@H]1CN([C@@H](C)CO)C(=O)Cc2cc(NS(=O)(=O)c3cn(C)cn3)ccc2O[C@@H]1CN(C)CC1CC1	.	.	.	-6.2	.	.
CC(C)(C)c1ccc(OCCn2ccccc2=O)cc1	8.5*	62.2*	.	59.5*	100.4*	41.5*
COCC(=O)N(C)C[C@@H]1Oc2cc(-c3ccncc3)ccc2S(=O)(=O)N([C@@H](C)CO)C[C@@H]1C	.	.	.	-0.4	.	.
O=C(Cc1ccccc1)N[C@@H]1C=C[C@H](CC(=O)N2CCOCC2)O[C@@H]1CO	.	.	.	-0.3	.	.
COc1ccc(Nc2oc(COc3ccc(Cl)cc3)nc2C#N)cc1	-4.9	-5.9	-26.8	.	.	.
CCC(=O)Nc1ccc2c(c1)C(=O)N(C)[C@H]1CC[C@@H](CC(=O)NCCc3ccccc3)O[C@H]1CO2	.	.	.	5.9	.	.
O=C(Nc1cccc(Cl)c1)c1ccccc1	7.7*	20.1	78.3	41.8*	75.9*	20.1*
CC[C@@]12C(=O)N(c3cccc(C)c3)C(=O)N1[C@H](c1ccc(Br)cc1)[C@@H]1C(=O)N(C(C)(C)C)C(=O)[C@@H]12	16.0*	-1.1	-3.4	16.0	23.1*	11.3*
CCOc1nc(-c2ccc(OC)cc2)ccc1-c1noc(C)n1	1.0	.	9.5	2.2	.	.
Cc1ccc(NC(=O)C2Cc3ccccc3C(=O)O2)cc1 (configuration not stated)	8.3*	29.0	35.2	.	85.7*	33.1*
O=C(COc1ccccc1Cl)NC(=O)NC1CCCC1	8.0*	.	97.0*	24.2	111.4*	29.6*
N#Cc1c(N)nc(SCc2ccccn2)c(C#N)c1-c1cccs1	20.4*	-3.3	5.0	-7.1	25.9*	18.8*
O=C(NCc1ccco1)c1ccc(Cn2c(=O)c3sccc3n(Cc3cccc(F)c3)c2=O)cc1	17.7*	0.0	3.2	-0.2	25.0*	12.6*
O=C(O)c1cc(/C=C/C(=O)c2cc(F)ccc2O)c2c(c1)COCO2	2.9	3.0	0.3	.	.	.
